Data as given in PubChem BioAssay AID1645858 (Buhrlage Lab, Dana-Farber Cancer Institute and Novartis …, 2021).
The whole screen tested about 47,000 compounds, of which about 330 (0.7%) were called active. The entries come from a sample that favours actives as a whole. Values without a mark were called inactive. Cut-off read from the data, not from the text of the source: active = inhibition above about 30%; inactive = the rest.

target: OTU domain-containing protein 3 (Homo sapiens) (UniProt Q5T2D3); assay: inhibitors of human OTUD3 deubiquitinase (AID 1645858); settings: purified OTUD3, Ub-rhodamine fluorescence, 2 h; at 25 µM; hits give high values
Sequence (Q5T2D3 whole entry, looked up, the tested form may be a part): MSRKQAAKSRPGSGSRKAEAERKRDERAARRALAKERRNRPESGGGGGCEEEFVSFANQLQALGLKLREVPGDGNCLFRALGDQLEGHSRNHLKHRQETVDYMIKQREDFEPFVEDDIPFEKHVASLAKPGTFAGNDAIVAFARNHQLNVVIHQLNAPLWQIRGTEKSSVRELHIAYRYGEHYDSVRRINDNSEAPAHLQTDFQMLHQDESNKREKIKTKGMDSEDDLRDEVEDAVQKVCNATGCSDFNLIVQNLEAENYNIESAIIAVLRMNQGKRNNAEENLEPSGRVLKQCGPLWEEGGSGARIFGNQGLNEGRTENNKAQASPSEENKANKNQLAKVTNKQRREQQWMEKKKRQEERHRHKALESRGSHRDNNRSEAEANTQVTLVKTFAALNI

| SMILES | inhibition |
| --- | --- |
| O=C(COc1cccc2ccc(N3CCC(Cc4ccccc4)CC3)nc12)NCc1ccc(F)cc1 | 36.2% (active) |
| CCN(C(=O)c1cncc(Br)c1)c1nc2ccccc2s1 | -0.0268% |
| COc1cccc(-c2ocnc2C(=O)NCc2ccc(OC)c(OC)c2)c1 | -12.9% |
| Cc1cc(C)nc(N(C(=O)C2CC2)c2ccc(OC(F)(F)F)cc2)n1 | -7.68% |
| CC(C)=CCc1cc(O)ccc1O | -3.32% |
| COc1cccc(N2CCN(C(=O)c3sc4ncccc4c3-n3cccc3)CC2)c1 | 15.3% |
| CCN(CC)S(=O)(=O)c1ccc(C(=O)Nc2sc(C)c(C)c2C(N)=O)cc1 | -4.61% |
| CCc1ccc(S(=O)(=O)Nc2cc(C(=O)Nc3ccccc3)ccc2OC)cc1 | -4% |
| C=C1CCC2[C@](C)(CCC[C@]2(C)C(=O)OC)[C@H]1CCc1ccoc1/C=C/C(=O)O (stereo partly specified) | 57.1% (active) |
| O=C(Cc1c(Cl)cccc1Cl)NCc1cccc(C(F)(F)F)c1 | 4.26% |
| O=C(CCc1nnc2ccc(N3CCCC3)nn12)NCc1ccc(F)cc1 | 12% |
| CCN1C(=O)C[C@@H](C(=O)NCc2nc(C)no2)[C@@H]1c1ccccc1C | 1.87% |
| Cc1cc(S(=O)(=O)N2CC=C(c3c(C)[nH]c4ccccc34)CC2)ccc1F | -29.4% |
| Cc1nc(NC(=O)c2ccc(F)cc2Cl)sc1-c1ccccc1 | -3.32% |
| O=c1c(NCCCc2ccccc2)nccn1-c1ccc2c(c1)OCCO2 | -4.73% |
| COc1ccc(-c2cc(=O)oc3c(C)c(OCc4ccccc4F)ccc23)cc1 | 1.77% |
| CC(=O)c1ccc(C)c(=O)o1 | 9.1% |
| Cc1nc(Nc2ncccn2)cc(C2CCCN2S(=O)(=O)N(C)C)n1 (stereo unspecified) | -8.82% |
| CCN1C[C@@]23CN(C(=O)c4cccc(Cl)c4)C[C@@H](C[C@@H]2S1(=O)=O)O3 | 11.4% |
| Cc1ccc(NC(=O)N2CCCC2c2cc(C)on2)c(Cl)c1 (stereo unspecified) | -2.99% |
| O=C(NCCc1ccccc1)c1ccc2c(=O)n(Cc3ccco3)c(=O)n(Cc3cccc([N+](=O)[O-])c3)c2c1 | 36.8% (active) |
| COc1ccc(-c2ccc(CCC(=O)NCc3ccccc3)o2)cc1 | 0.714% |
| O=C(NCc1cccnc1)C1CCN(c2cnc(N3CCCCCC3)nc2)CC1 | -16.6% |
| OC1CCC(Nc2nc(CN3CCOCC3)nc3sc4c(c23)CCC4)CC1 (stereo unspecified) | 1.88% |
| Cc1cccc(-c2nnc(-c3cccc(S(=O)(=O)N4CCCC4)c3)o2)c1 | 10.7% |
| CC(C)=CCC(O)C1=CC(=O)c2c(O)ccc(O)c2C1=O (stereo unspecified) | 94.7% (active) |
